Records with an inconclusive call do not appear. A call without a number means that no potency is given here. The source made the active and inactive calls. The call rests on the fitted dose curve; in most records, active means well fitted activation curve with a large enough effect; inconclusive means small, poorly fitted or top-dose-only effect; inactive means flat fitted curve, though single readings scatter.
Assay: FLuc inhibitory activity for the follow-up compounds in a cell-based translational read-through assay
Details: GripTite 293 FLucUGA read-through, luminescence, 48 h; series mostly up to 38.3 µM
From the text: NCGC Assay Overview: Firefly (Photinus pyralis) luciferase is one of the most commonly used transcriptional reporters. It is considered one of the more dynamically responsive reporters - that is, responsive to changes in reporter transcription - as it requires no post-translational modifications and is enzymatically active directly after protein synthesis (Wood, 1998). With no endogenous expression in mammalian cells and without the requirement of external excitation, it offers very little background signal, thus generally providing excellent signal to background for most assays. Previous profiling work to determine the prevalence of compounds that affect FLuc enzymatic activity (PubChem AID 411) identified that ~3% of the MLSMR library (then at ~72K) inhibited FLuc (Auld et al., 2008). […] Of the compounds identified in this profile that inhibited FLuc, 151 compounds were selected for further analysis, in an effort to better understand their mode of inhibiting FLuc. The assay described here was to determine the activity of the compounds in a cell-based firefly luciferase reporter gene assay originally designed to identify compounds that enchanced translational read-through of a FLuc cDNA that contained a premature stop codon (Auld et al., 2009; Auld et al., 2010). Compounds that enhance translational read-through or compounds that stabilize FLuc intracellularly are identified as active compounds in the assay.
NCGC Assay Protocol Summary: Reagents: Transient transfection of FlucUGA construct: TransFast Transfection Reagent (Promega #E2431); FLucUGA construct (refer to Auld et al., 2009) #GripTite 293 MSR Cell Line (Invitrogen #R795-07) #Complete growth media: DMEM (Invitrogen #11965), 10% HIFBS, 0.1mM MEM NEAA, 5mL/L pen-strep (of 5000U/mL stock), 600ug/mL Geneticin #Assay media: DMEM without phenol red (Invitrogen #21063), 5% charcoal-stripped HIFBS (Hyclone #SH30071.03), 0.1mM MEM NEAA In-house detection reagent: 300mM Tris-HCl, 300mM Trizma base, 300mM MgCl, 1% Triton-X100, 5mM DTT, 500uM Coenzyme A trilithium salt (Sigma #C3019),450uM ATP (Sigma #A7699), 1mM D-luciferin sodium salt monohydrate (Biosynth #L8240) Control compounds used were two known firefly luciferase inhibitors (3-(5-(3-chlorophenyl)-1,2,4-oxadiazol-3-yl)benzoic acid and 5-(2-fluorophenyl)-3-phenyl-1,2,4-oxadiazole), and DMSO. Assay Summary: Transient transfection of FlucUGA construct: Day 1: GripTite cells were plated in T175 flasks at a density of 1.75 x 10^7 cells/T175 flask in complete growth media without Geneticin and allowed to grow ON in a 37 degrees Celsius incubator. Day 2: Cells in T175 flask were transfected - with 10ug of DNA and 30uL Transfast in 12mL complete growth media without serum and without Geneticin for 4 hours at 37 degrees Celsius. After incubation, cells were trypsinized, spun down, and resuspended to a concentration of 3.3 x 10^5 cells/mL in assay media. 6uL of cells in assay buffer were dispensed at 2000cells/well (3.3 x 10^5 cells/mL) into Greiner solid-white TC-treated 1536-well plates using a Multidrop Combi (Thermo Fisher Scientific). Plates were incubated for one hour at 37 degree Celsius, 95% humidity, 5% CO2. These assay plates were then treated with 23nL of compound or DMSO using a Kalypsys pin tool, which allows for delivery of a 12-point titration of each compound to the assay plate, with a final compound concentration ranging from approximately ~38uM to 0.2nM. Assay plates were then incubated for 48 hours. After incubation, plates were washed three times with DPBS (7uL/well). After the third wash, 6uL of DPBS was added to each well. 3uL of 3X luciferase detection reagent was then added to each well using a flying reagent dispenser (FRD). After a 15 minute incubation to allow for cell lysis, luciferase activity was measured using a ViewLux CCD imager (PerkinElmer), with an average exposure time of 2-12 seconds.

| SMILES | Potency |
| --- | --- |
| O=C(O)c1cccc(NC(=O)c2cccc(S(=O)(=O)Nc3cccc(F)c3)c2)c1 | inactive |
| O=C(O)c1cccc(NC(=O)c2cccc(S(=O)(=O)N3CCc4ccccc4C3)c2)c1 | inactive |
| Cc1cccc(C(=O)Nc2ccc(-c3nc4ccccc4s3)cc2Cl)c1 | inactive |
| O=C(Nc1ccccc1C(=O)O)c1cccc(C(=O)Nc2ccccc2C(=O)O)c1 | inactive |
| O=C(O)c1ccc(NC(=O)c2ccccc2NC(=O)c2cccc(Br)c2)cc1 | inactive |
| COc1cc(OC)cc(C(=O)Nc2ccccc2-c2nc3ccccc3s2)c1 | inactive |
| CC(C)Oc1ccc(C(=O)Nc2ccc(-c3nc4ccccc4s3)cc2)cc1 | inactive |
| COc1ccc2nc(NC(=O)CCc3ccc(OC)c(OC)c3)sc2c1 | inactive |
| O=C(O)c1cccc(NC(=O)c2cccc(NC(=O)C3CCCO3)c2)c1 (stereo unspecified) | inactive |
| O=C(O)c1ccc(NC(=O)c2cccc(C(=O)Nc3ccc(C(=O)O)cc3)c2)cc1 | inactive |
| O=C(O)c1ccccc1NC(=O)c1ccccc1Nc1ccccc1 | inactive |
| CC(=O)Oc1ccc(C(=O)Nc2ccccc2C(=O)Nc2ccc(C(=O)O)cc2)cc1 | inactive |
| COc1ccc(NS(=O)(=O)c2cccc(C(=O)Nc3ccccc3C(=O)O)c2)cc1 | inactive |
| Nc1ccc(-c2nc3ccc(N)cc3s2)cc1 | 15.9 µM (active) |
| CN=c1scc(-c2ccccc2F)n1/N=C/c1ccc[nH]1 | 0.0504 µM (active) |
| O=C(Nc1ccccc1C(=O)O)c1cc(S(=O)(=O)NCc2ccccc2)ccc1Cl | inactive |
